Measurements from PubChem BioAssay (Tox21).
Where “and” joins values, the source holds several entries; their conditions need not be identical. Equal values may be shown once. Records with an inconclusive call do not appear. More than one record can exist for a structure, and the calls need not agree. Calls of active or inactive are those of the source. Unless noted, calls follow the shape of the dose curve; as a rule, active = well fitted curve in the direction sought with a large enough effect in the repeat runs; inconclusive = weak or mixed curves; inactive = no such curve, though single readings can be large; an effect the other way counts as inactive or inconclusive.

Assays:
[1] = qHTS assay to identify small molecule antagonists of the glucocorticoid receptor (GR) signaling pathway - cell viability counter screen (AID 720693); also: nearly all actives have a fitted effect of over 55% in size
[2] = qHTS assay for identifying genotoxic compounds that show differential cytotoxicity against isogenic chicken DT40 cell lines with known DNA damage response pathways - wild type cell line (AID 743012); also: nearly all actives have a fitted effect of over 60% in size; also: potency is read from the fitted curve at half-maximal effect
Summary of the method: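 Wild type DT40, 300 cells/well, ~0.5 h settle at 37 C/5% CO2; compounds in DMSO added by pintool; 40 h at 37 C/5% CO2; CellTiter-Glo, 30 min RT; luminescence.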

[3] = qHTS assay for identifying genotoxic compounds that show differential cytotoxicity against isogenic chicken DT40 cell lines with known DNA damage response pathways - Rev3 mutant cell line (AID 743014); also: nearly all actives have a fitted effect of over 55% in size; also: potency is read from the fitted curve at half-maximal effect
[4] = qHTS assay for identifying genotoxic compounds that show differential cytotoxicity against isogenic chicken DT40 cell lines with known DNA damage response pathways - Rad54/Ku70 mutant cell line (AID 743015); also: nearly all actives have a fitted effect of over 60% in size; also: potency is read from the fitted curve at half-maximal effect
[5] = qHTS assay to identify small molecule antagonists of the androgen receptor (AR) signaling pathway - cell viability counter screen (AID 743033; also: nearly all actives have a fitted effect of over 45% in size)
[6] = target: Androgen receptor (Homo sapiens) (UniProt P10275); assay: qHTS assay to identify small molecule antagonists of the androgen receptor (AR) signaling pathway (AID 743035; active = well fitted inhibition curve with a large enough effect in the signal ratio in the repeat runs, not every such curve was filed as active; the % refers to the signal ratio)
Summary of the method: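 Fluorescence from a beta-lactamase FRET substrate (LiveBLAzer B/G, 2 h, room temperature) measured inhibition of R1881-stimulated signaling in GeneBLAzer AR-UAS-bla HEK293 cells exposed to compound for 16 h at 37C.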

[7] = target: Androgen receptor (Homo sapiens) (UniProt P10275); assay: qHTS assay to identify small molecule agonists of the androgen receptor (AR) signaling pathway using the MDA cell line (AID 743040; also: nearly all actives have a fitted effect of over 20% in size)
Summary of the method: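 After a 5 h incubation at 37C and 0% CO2, MDA-kb2 reporter cells were dosed with compounds in DMSO and kept 16 h under the same conditions. Luciferase activity was then read as luminescence with ONE-Glo.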

[8] = qHTS assay to identify small molecule antagonists of the androgen receptor (AR) signaling pathway using the MDA cell line - cell viability counter screen (AID 743041; also: nearly all actives have a fitted effect of over 45% in size)
Summary of the method: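 R1881-driven MDA-kb2 AR-luc cells, 3,000/well, were dosed with library compounds for 16 h; cell health came from CellTiter-Fluor fluorescence in the reporter wells.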

[9] = qHTS assay to identify small molecule antagonists of the thyroid receptor (TR) signaling pathway (AID 743065); also: series mostly up to about 70 µM; nearly all actives have a fitted effect of over 55% in size
Summary of the method: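 Antagonism measured as loss of luciferase signal in GH3 cells stably carrying a TRE-luciferase reporter, co-treated with compound and T3 (1 nM final) for 23.5 h at 37 C. Viability was read in the same well by CellTiter-Fluor.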

[10] = qHTS assay to identify small molecule antagonists of the thyroid receptor (TR) signaling pathway - cell viability counter screen (AID 743064); also: nearly all actives have a fitted effect of over 50% in size
Summary of the method: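 Counter screen for cytotoxicity: compound plus T3 (1 nM final) on GH3.TRE-Luc cells, 23.5 h at 37 °C, then fluorescence viability readout with CellTiter-Fluor.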
% is scaled to controls: 0 for no effect and ±100 for the full control effect.

Sequence of Androgen receptor (Homo sapiens) (P10275 whole entry, looked up): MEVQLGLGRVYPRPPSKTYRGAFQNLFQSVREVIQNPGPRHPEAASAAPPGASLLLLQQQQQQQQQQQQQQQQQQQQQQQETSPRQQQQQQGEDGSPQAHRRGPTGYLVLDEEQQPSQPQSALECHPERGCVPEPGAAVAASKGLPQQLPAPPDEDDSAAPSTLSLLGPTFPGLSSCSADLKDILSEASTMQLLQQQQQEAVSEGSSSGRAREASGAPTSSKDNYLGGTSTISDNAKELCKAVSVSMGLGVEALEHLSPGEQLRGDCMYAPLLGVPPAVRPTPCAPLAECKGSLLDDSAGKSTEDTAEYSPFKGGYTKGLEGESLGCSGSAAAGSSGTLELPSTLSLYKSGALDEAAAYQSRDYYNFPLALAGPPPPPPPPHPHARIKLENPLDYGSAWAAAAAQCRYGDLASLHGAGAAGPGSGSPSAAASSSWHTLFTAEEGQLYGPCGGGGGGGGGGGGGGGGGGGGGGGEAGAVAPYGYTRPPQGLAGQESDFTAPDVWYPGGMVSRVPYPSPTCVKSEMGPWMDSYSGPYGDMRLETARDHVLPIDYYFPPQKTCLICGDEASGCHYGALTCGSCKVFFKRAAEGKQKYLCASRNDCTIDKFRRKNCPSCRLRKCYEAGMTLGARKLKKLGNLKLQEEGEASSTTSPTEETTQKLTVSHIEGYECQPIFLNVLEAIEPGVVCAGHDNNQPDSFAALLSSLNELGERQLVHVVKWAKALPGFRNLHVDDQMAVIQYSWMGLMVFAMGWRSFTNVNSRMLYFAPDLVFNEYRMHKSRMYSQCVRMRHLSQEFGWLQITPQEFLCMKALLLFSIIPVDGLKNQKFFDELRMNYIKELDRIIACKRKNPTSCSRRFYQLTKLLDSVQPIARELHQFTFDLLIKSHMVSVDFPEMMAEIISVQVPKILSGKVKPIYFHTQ

c1ccc(-c2ccccc2)cc1
inactive: outcome [1] | Potency [2] | Potency [3] | Potency [4] | outcome [5] | Potency [6] | outcome [7] | outcome [8] | Potency [9]

[N-]=[N+]=[N-]
inactive: outcome [1] | Potency [2] | Potency [3] | Potency [4] | outcome [5] | Potency [6] | outcome [7] | outcome [8] | Potency [9]

CCCN(CCC)c1c([N+](=O)[O-])cc(C(F)(F)F)cc1[N+](=O)[O-]
inactive: outcome [1] | Potency [2] | Potency [3] | Potency [4] | outcome [5] | Potency [6] | outcome [7] | outcome [8]

CCCCCOC(=O)c1ccccc1C(=O)OCCCCC
inactive and 61.1 µM (active): Potency [2]
inactive: outcome [1] | Potency [3] | Potency [4] | outcome [5] | outcome [8] | Potency [10] | Potency [9]

CC1OC(C)OC(C)O1 (centres undefined)
inactive: outcome [1] | Potency [2] | Potency [3] | Potency [4] | outcome [5] | outcome [8]

c1ccc2c(c1)Oc1ccccc1O2
inactive: outcome [1] | Potency [2] | Potency [3] | Potency [4] | outcome [5] | outcome [8] | Potency [10] | Potency [9]

O=c1[nH]c2ccccc2c(=O)o1
inactive: outcome [1] | Potency [2] | Potency [3] | Potency [4] | outcome [5] | outcome [8] | Potency [10] | Potency [9]

OC(O)C(Cl)(Cl)Cl
inactive: outcome [1] | Potency [2] | Potency [3] | Potency [4] | outcome [5] | outcome [8] | Potency [10] | Potency [9]

CN(C)[C@@H]1C(=O)C(C(N)=O)=C(O)[C@@]2(O)C(=O)C3=C(O)c4c(O)cccc4[C@@](C)(O)[C@H]3C[C@@H]12
inactive: outcome [1] | Potency [2] | Potency [3] | Potency [4] | outcome [5] | outcome [8] | Potency [10] | Potency [9]

Cc1[nH]c(=O)n(C(C)(C)C)c(=O)c1Cl
inactive: outcome [1] | Potency [2] | Potency [3] | Potency [4] | outcome [5] | Potency [6] | outcome [7] | outcome [8] | Potency [10] | Potency [9]

CCOC(=O)c1ccccc1C(=O)OCC
inactive: outcome [1] | Potency [2] | Potency [3] | Potency [4] | outcome [5] | outcome [8] | Potency [10] | Potency [9]

CCCCCCCCCl
inactive: outcome [1] | Potency [2] | Potency [3] | Potency [4] | outcome [5] | outcome [8] | Potency [10] | Potency [9]

CCCCOC(=O)c1ccccc1C(=O)OCCCC
active: Potency [2] 24.3 µM
inactive: outcome [1] | Potency [3] | Potency [4] | outcome [5] | outcome [8] | Potency [10] | Potency [9]

ClCc1cccnc1
inactive: outcome [1] | Potency [2] | Potency [3] | Potency [4] | outcome [5] | outcome [8] | Potency [10] | Potency [9]

O=c1[nH]c(=O)[nH]c(=O)[nH]1
inactive: outcome [1] | Potency [2] | Potency [3] | Potency [4] | outcome [5] | Potency [6] | outcome [7] | outcome [8] | Potency [10] | Potency [9]

O=c1ccc(=O)[nH][nH]1
inactive: outcome [1] | Potency [2] | Potency [3] | Potency [4] | outcome [5] | Potency [6] | outcome [7] | outcome [8] | Potency [10] | Potency [9]

CCN(CC)c1ccccc1
inactive: outcome [1] | Potency [2] | Potency [3] | Potency [4] | outcome [5] | Potency [6] | outcome [7] | outcome [8] | Potency [10] | Potency [9]

CCCN(CCC)N=O
inactive: outcome [1] | Potency [2] | Potency [3] | Potency [4] | outcome [5] | outcome [8] | Potency [10] | Potency [9]

Oc1ccccc1Cl
inactive: outcome [1] | Potency [2] | Potency [3] | Potency [4] | outcome [5] | outcome [8] | Potency [10] | Potency [9]

CCCCN(CC)C(=O)SCCC
inactive: outcome [1] | Potency [2] | Potency [3] | Potency [4] | outcome [5] | Potency [6] | outcome [7] | outcome [8] | Potency [10] | Potency [9]

C=C(C)CCl
inactive: outcome [1] | Potency [2] | Potency [3] | Potency [4] | outcome [5] | Potency [6] | outcome [7] | outcome [8] | activity change, negative = cytotoxic [10] -10.5% [at 8.44 µM] | Potency [9]

COCCl
inactive: outcome [1] | Potency [2] | Potency [4] | outcome [5] | Potency [6] | outcome [7] | outcome [8] | Potency [9]
inactive and 13.8 µM (active): Potency [3]

C=CCO
inactive: outcome [1] | Potency [2] | Potency [3] | Potency [4] | outcome [5] | outcome [8] | Potency [10]

Nc1ccc(Cc2ccc(N)cc2)cc1
inactive and 48.6 µM (active): Potency [3]
inactive: outcome [1] | Potency [2] | Potency [4] | outcome [5] | outcome [8] | Potency [10] | Potency [9]

CCCCCCCCCCCC#N
inactive: outcome [1] | Potency [2] | Potency [3] | Potency [4] | outcome [5] | outcome [8] | Potency [10] | Potency [9]

COc1ccc2c3c1O[C@H]1[C@@H](O)C=C[C@H]4[C@@H](C2)N(C)CC[C@@]341
inactive: outcome [1] | Potency [2] | Potency [3] | Potency [4] | outcome [5] | outcome [8]

O=C(NC(=O)c1c(F)cccc1F)Nc1cc(Cl)c(OC(F)(F)C(F)C(F)(F)F)cc1Cl (centres undefined)
active: Potency [2] 3.35 µM | Potency [3] 4.22 µM | Potency [4] 5.96 µM and 21.7 µM
inactive: outcome [1] | outcome [5] | Potency [6] | outcome [7] | outcome [8] | Potency [10] | Potency [9]

CC(C)N1C(=O)c2ccccc2NS1(=O)=O
inactive: outcome [1] | Potency [2] | Potency [3] | Potency [4] | outcome [5] | outcome [8] | Potency [10] | Potency [9]

CNC(=O)Oc1ccccc1OC(C)C
inactive: outcome [1] | Potency [2] | Potency [3] | Potency [4] | outcome [5] | outcome [8] | Potency [10] | Potency [9]

BrCCBr
18.8 µM (active) and inactive: Potency [3]
inactive: outcome [1] | Potency [2] | Potency [4] | outcome [5] | outcome [8] | Potency [10] | Potency [9]

CCc1cccc(C)c1N(C(=O)CCl)C(C)COC (centres undefined)
active: Potency [2] 40.8 µM and 10.9 µM | Potency [3] 16.2 µM and 12.2 µM | Potency [4] 45.8 µM and 17.2 µM
inactive: outcome [1] | outcome [5] | outcome [8] | Potency [10]

CCNc1nc(NC(C)C)nc(SC)n1
inactive: outcome [1] | outcome [5] | outcome [7] | outcome [8] | Potency [10] | Potency [9]
inactive and 61.1 µM (active): Potency [2]
active: Potency [3] 61.1 µM | Potency [4] 61.1 µM

C[C@]12CC[C@H]3[C@@H](CC[C@@]45O[C@@H]4C(O)=C(C#N)C[C@]35C)[C@@H]1CC[C@@H]2O
active: Potency [4] 30.6 µM
inactive and 61.1 µM (active): Potency [2]
inactive and 27.3 µM (active): Potency [3]
inactive: outcome [1] | outcome [5] | outcome [8]

Cc1cccc([N+](=O)[O-])c1
inactive: outcome [1] | Potency [2] | Potency [3] | Potency [4] | outcome [5] | outcome [8] | Potency [10]

NCC(O)c1ccc(O)cc1 (centres undefined)
inactive: outcome [1] | Potency [2] | Potency [3] | Potency [4] | outcome [5] | outcome [8] | Potency [10] | Potency [9]

Cn1cc(-c2ccccc2)c(=O)c(-c2cccc(C(F)(F)F)c2)c1
inactive: outcome [1] | Potency [2] | Potency [3] | outcome [5] | outcome [8] | Potency [10]
active: Potency [4] 61.1 µM

O=S(=O)(c1ccc(Cl)cc1)c1cc(Cl)c(Cl)cc1Cl
inactive and 54.5 µM (active): Potency [4]
inactive and 48.6 µM (active): Potency [2]
inactive: outcome [1] | outcome [5] | outcome [8] | Potency [10] | Potency [9]
inactive and 61.1 µM (active): Potency [3]

Clc1ccc(Cl)cc1
inactive: outcome [1] | Potency [2] | Potency [3] | Potency [4] | outcome [5] | outcome [8] | Potency [9]

O=NN1CCCC1
inactive: outcome [1] | Potency [2] | Potency [3] | Potency [4] | outcome [5] | outcome [8] | Potency [9]

COC(=O)c1ccccc1C(=O)OC
inactive: outcome [1] | Potency [2] | Potency [3] | Potency [4] | outcome [5] | outcome [8] | Potency [9]

O=Cc1cccc(Oc2ccccc2)c1
inactive: outcome [1] | Potency [2] | Potency [3] | Potency [4] | outcome [5] | outcome [8] | Potency [9]

O=NN1CCCCCCC1
inactive: outcome [1] | Potency [2] | Potency [3] | Potency [4] | outcome [5] | outcome [8] | Potency [10] | Potency [9]

CC(C#N)CCC#N (centres undefined)
inactive: outcome [1] | Potency [2] | Potency [3] | Potency [4] | outcome [5] | outcome [8] | Potency [9]

Cc1cc(Cl)ccc1O
inactive: outcome [1] | Potency [2] | Potency [3] | Potency [4] | outcome [5] | outcome [8] | Potency [10] | Potency [9]

CC1C=[C-]C=C1.[C-]#[O+].[C-]#[O+].[C-]#[O+].[Mn]
inactive: outcome [1] | Potency [2] | Potency [3] | Potency [4] | outcome [5] | outcome [8] | Potency [9]

CC(C)(Cl)Cl
inactive: outcome [1] | Potency [2] | Potency [3] | Potency [4] | outcome [5] | outcome [8] | Potency [10] | Potency [9]

C#CCN(C)[C@H](C)Cc1ccccc1
inactive: outcome [1] | Potency [2] | Potency [3] | Potency [4] | outcome [5] | outcome [8] | Potency [10] | Potency [9]

Clc1cccc(Cl)c1Cl
inactive: outcome [1] | Potency [2] | Potency [3] | Potency [4] | outcome [5] | outcome [8] | Potency [10] | Potency [9]

O=[N+]([O-])c1ccc([As](=O)(O)O)cc1
inactive: outcome [1] | Potency [2] | Potency [3] | Potency [4] | outcome [5] | outcome [8] | Potency [9]

CCC[CH2][Sn]([Cl])([Cl])[Cl]
inactive: outcome [1] | Potency [2] | Potency [3] | Potency [4] | outcome [5] | outcome [8] | Potency [10] | Potency [9]

O=S(=O)(c1ccc(O)cc1)c1ccc(O)cc1
inactive: outcome [1] | Potency [2] | Potency [3] | Potency [4] | outcome [5] | outcome [8] | Potency [10] | Potency [9]
